# Shown are actives, neighbours in structure and some others; about 2.9% of the full set was active somewhere.
# PLCg1 inh: inhibitors of human phospholipase C gamma1; purified PLC-gamma1, fluorogenic substrate, fluorescence; actives 0.84% (n = 370,000); inhibition, % at 12.2 µM; in the data active = inhibition above about 9.5%
# PLC-beta3 inh: blocks human PLC-beta3 enzyme activity. inhibition, % at 12.2 µM. Q01970. actives 0.18% (n = 370,000). Purified PLC-beta3, fluorogenic substrate, fluorescence. AID 720704; in the data active = inhibition above about 11%;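 note: 0% = median of compound wells on plate and 100% = full blocker control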
# proKLK7 act: activates the human kallikrein-7 zymogen | actives 0.9% (n = 370,000) | AID 652039 | activation, % at 7 µM | P49862 | purified proKLK7, EDANS-DABCYL substrate fluorescence; 100% is mature enzyme control, 0% vehicle;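 active = activation above the mean of all tested compounds plus 3 SD, computed per campaign excluding outliers beyond control limits, cut at about 13% in these data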
# Target sequence (P49862 whole entry, looked up): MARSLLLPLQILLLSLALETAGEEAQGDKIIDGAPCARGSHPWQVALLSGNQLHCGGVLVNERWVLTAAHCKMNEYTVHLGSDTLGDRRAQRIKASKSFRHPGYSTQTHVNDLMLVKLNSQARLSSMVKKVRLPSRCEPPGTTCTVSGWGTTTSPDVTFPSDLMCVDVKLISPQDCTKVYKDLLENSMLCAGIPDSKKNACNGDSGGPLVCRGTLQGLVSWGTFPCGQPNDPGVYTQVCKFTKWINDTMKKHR
# ADAM17 inh: inhibitors of human ADAM17. recombinant ADAM17, EDANS/DABCYL FRET peptide cleavage. inhibition, % at 6.95 µM. actives 0.83% (n = 370,000). AID 720648;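 active = inhibition above the mean of compounds lying between control limits plus 3 SD, set per campaign, cut at about 8.5% in these data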;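 note: 0% = DMSO-only wells as the low control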
# ADAM10 inh: inhibitors of human ADAM10. O14672. recombinant ADAM10, EDANS/DABCYL FRET peptide cleavage, 3 h. inhibition, % at 7 µM. actives 0.62% (n = 370,000). AID 720582;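 active = inhibition above a per-campaign cutoff equal to the mean of compounds falling between control-based bounds plus 3 SD, cut at about 20% in these data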;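 note: 0% = DMSO wells while the 100% control is not disclosed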
# An asterisk follows results filed as active; i = inactive; x = not tested or not shown.
SMILES,PLCg1 inh,PLC-beta3 inh,proKLK7 act,ADAM17 inh,ADAM10 inh
C=CC[C@@H](Cc1ccc(F)cc1)C(=O)OC[C@@H]1CCCN1C(=O)[C@H](CC=C)CC(=O)N[C@H](CO)Cc1ccccc1,9.7*,12*,0,15*,16
C[C@@H]1OC(C2CCCCC2)N(C)[C@H]2C[C@H]3c4cc(N5CCOCC5)ccc4CCN3C[C@@H]12 (stereo partly drawn),-16,-17,0,-1,-6
CCC[C@H]1[C@@H](OC(=O)NCc2ccc(C(F)(F)F)cc2)CC[C@@]23CCCN2C(=O)CCC[C@@H]13,2,2,x,0,1
Cc1ccc(-n2nc3ccc(N)cc3n2)cc1,i,i,35*,-124,-423
O=[N+]([O-])c1ccc(NC2CCCCC2)nc1,7,5,0,2,-8
CC(C)(C)N(Cc1ccccc1)C(=O)COC(=O)Cn1[nH]c(=O)c2ccccc2c1=O,-2,2,0,-3,0
COC(=O)CCC/C=C1/SCC(NC(=O)c2ccccc2)C1=O (stereo not drawn),-11,-19,0,12*,1
O=C(NC1CCCCC1)Oc1cc2oc(=O)sc2cc1Br,7,-5,1,4,26*
COc1ccccc1NC(=O)c1ccc(C)c(S(=O)(=O)N2CCCCC2)c1,13*,-1,0,7,14
CNC(=O)COC(=O)c1cc(-c2ccco2)nc2ccccc12,i,i,130*,-149,i
COc1ccc(N2CSC3=C(C#N)C(c4cccs4)CC(=O)N3C2)cc1 (stereo not drawn),9.9*,0,0,-3,4
CN(C)c1ccc(C(CNC(=O)Cc2cccc3ccccc23)N(C)C)cc1 (stereo not drawn),3,-2,0,1,3
COc1cccc(CNC(=O)Cn2c(-c3ccccc3)cc(C(C)=O)c2C)c1,0,0,0,-3,-8
CC1(Cc2ccc3c(c2)OCO3)C(=O)Nc2ccc(-c3cccc(C(F)(F)F)c3)cc21 (stereo not drawn),3,-5,0,4,-11
Oc1ccc(Cl)cc1-c1cc(-c2ccccc2)n[nH]1,-1,-2,-1,7,23*
CC(C)CC(=O)N1CCN(c2ccc([N+](=O)[O-])c(NCc3ccccc3)c2)CC1,13*,8,1,13*,18
O=C(COc1ccccc1)NCCSCc1ccc(Cl)cc1,0,0,-1,8.6*,0
Cc1ccc(CN2CCCCC(NC(=O)c3ccc4ccccc4c3)C2=O)cc1 (stereo not drawn),-3,2,0,3,6
Cc1ccc2nc3c(cc(C(=O)NC4CCCC4)c(=N)n3C3CCCCC3)c(=O)n2c1,-308,-385,-4,i,i
Oc1ccc(N2CCN(C(c3cccs3)c3nnnn3CCc3ccccc3)CC2)cc1 (stereo not drawn),-1,0,1,2,21*
COC(=O)C1=C(C)NC(C)=C(C(=O)OC)C1c1cn(-c2ccccc2)nc1-c1ccco1,-92,-143,55*,-27,-139
c1coc(CSSCc2ccco2)c1,13*,-18,0,4,-18
CCN1C(=O)[C@H]2[C@@H](c3ccc(-c4ccc(F)cc4)c(OC)c3)N3CCCC[C@@]3(C(=O)OC)[C@H]2C1=O,2,-1,0,8.6*,7
CCN(CC)CCOc1cc2c(nn1)Oc1ccccc1N2C,i,i,16*,-210,i
O=C(NCCc1ccccc1)c1cc2sccc2n1Cc1ccccc1,10*,4,0,8,16
SMILES,PLCg1 inh,PLC-beta3 inh,proKLK7 act,ADAM17 inh,ADAM10 inh
CCc1nnc(NC(=O)CCC(=O)N2CCN(Cc3ccc(C)cc3C)CC2)s1,14*,1,0,5,8
CC(C)Oc1ccc(CNC(=S)Nc2ccccc2)cc1Cl,2,-2,0,0,2
C=CCN(C)CC#Cc1ccc(C)cc1,0,-2,0,-3,-2
Cc1c(O)ccc2c(=O)c(Oc3ccccc3)coc12,-27,-41,-2,0,5
COc1ccccc1OCCC(=O)Nc1cccc(S(=O)(=O)N2CCCCC2)c1,0,0,-1,-3,-7
O=C(NCc1ccco1)c1ccc(Cl)c(S(=O)(=O)Nc2ccccc2)c1,1,-2,0,1,10
CCN(CC)S(=O)(=O)c1ccc(NC(=O)Nc2cccc(C(F)(F)F)c2)cc1,1,1,0,14*,39*
COc1cccc2c(NCc3ccccc3)nc(-n3c(N)nc4ccccc43)nc12,1,-1,x,-4,-9
O=C1CCCN2N=C(SCC(=O)Nc3nc4ccccc4s3)SC2=N1,10*,-3,-1,-3,-2
Cc1ccc(CSc2nnc(-c3cc(-c4ccc(C)cc4)n[nH]3)n2N)cc1,0,5,-1,5,-9
Cc1ccc(-c2nnc(N(C)C(=O)C3CCCO3)s2)cn1 (stereo not drawn),-2,-1,3,-5,-10
O=C(NC(=S)NC1CCS(=O)(=O)C1)c1ccccc1Br (stereo not drawn),0,-4,0,1,-9
Cc1ccc2[nH]c3ccccc3c(=O)c2c1,-288,-365,19*,i,i
CC1=NN(c2ccccc2)C(=O)C1=Cc1ccccc1,10*,5,1,-4,-9
Clc1ccc(CN2CCC(Cc3ccccc3)CC2)cc1,11*,6,0,0,8
O=C(Nc1ccc(Br)cc1)c1cccc(N2C(=O)C3C4C=CC(C4)C3C2=O)c1 (stereo not drawn),14*,-12,0,2,-4
O=C(CS(=O)CC(=O)Nc1cccc2c1CCCC2)Nc1ccc(F)cc1 (stereo not drawn),15*,8,0,-1,-1
O=C1N[C@@H](Cc2ccccc2)C(=O)N2[C@@H]1C[C@@]1(Br)c3ccccc3N(S(=O)(=O)c3ccccc3)[C@@H]21,2,3,0,3,9
CCOC(=O)[C@@]12CCCC=C1N(CCc1ccc(Cl)cc1)C(=O)[C@H]2CC(=O)NCc1ccccc1,3,2,0,4,10
CC(=O)c1ccc2c(c1)C1C=CCC1C(C(=O)O)N2 (stereo not drawn),12*,-9,-1,4,11
